Results taken from PubChem BioAssay (Tox21).
Inconclusive results are not listed. Activity calls are given as the source filed them. Unless noted, calls come from the whole dose curve; as a rule, active = well fitted curve in the direction sought with a large enough effect in the repeat runs; inconclusive = weak or mixed curves; inactive = no such curve, though single readings can be large; an effect the other way counts as inactive or inconclusive.

Tests used:
[1] = molecular target: Nuclear receptor subfamily 1 group I member 3 (Homo sapiens) (UniProt Q14994); experiment: qHTS assay to identify small molecule agonists of the constitutive androstane receptor (CAR) signaling pathway (AID 1224839);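 note: HepG2 cells stably carrying human CAR and a CYP2B6 luciferase reporter; series mostly up to about 92 µM; nearly all actives have a fitted effect of over 15% in size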
Sequence of Nuclear receptor subfamily 1 group I member 3 (Homo sapiens) (Q14994 whole entry, looked up): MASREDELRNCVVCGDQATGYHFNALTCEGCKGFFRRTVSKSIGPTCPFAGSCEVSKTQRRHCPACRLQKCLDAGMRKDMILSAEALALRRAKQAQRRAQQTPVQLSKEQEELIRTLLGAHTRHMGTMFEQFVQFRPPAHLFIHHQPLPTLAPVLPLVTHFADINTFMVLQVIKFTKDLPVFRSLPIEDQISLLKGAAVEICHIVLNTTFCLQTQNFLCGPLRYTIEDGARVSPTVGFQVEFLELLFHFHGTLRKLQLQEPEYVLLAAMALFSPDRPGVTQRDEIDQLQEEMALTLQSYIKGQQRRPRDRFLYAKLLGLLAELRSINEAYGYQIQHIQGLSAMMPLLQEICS
Procedure, shortened: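 In this screen, CAR-driven CYP2B6 promoter activity is measured by luminescence in HepG2-CYP2B6-hCAR cells after 24 h with test compounds and 0.75 uM PK11195 (final concentration).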

[2] = qHTS assay to identify small molecule antagonists of the estrogen related receptor signaling pathway with the pleiotropic PPARgamma coactivator (PGC) from Tox21 10K library - cell viability counter screen (AID 1224840; active = well fitted cell-killing curve with a large enough effect in the repeat runs, not every such curve was filed as active; note: nearly all actives have a fitted effect of over 40% in size)
Procedure, shortened: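 Following seeding of 2,000 PGC/ERR cells/well and 6 hours' incubation, test compounds were delivered in DMSO. The plates then sat 17.5 hours at 37 C before a fluorogenic live-cell protease reagent (CellTiter-Fluor) was read after 30 min.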

[3] = molecular target: Thyrotropin receptor (Homo sapiens) (UniProt P16473); experiment: qHTS assay to identify small molecule agonists of the thyroid stimulating hormone receptor (TSHR) signaling pathway (AID 1224843; calls by dose curve; note: nearly all actives have a fitted effect of over 45% in size)
Sequence of Thyrotropin receptor (Homo sapiens) (P16473 whole entry, looked up): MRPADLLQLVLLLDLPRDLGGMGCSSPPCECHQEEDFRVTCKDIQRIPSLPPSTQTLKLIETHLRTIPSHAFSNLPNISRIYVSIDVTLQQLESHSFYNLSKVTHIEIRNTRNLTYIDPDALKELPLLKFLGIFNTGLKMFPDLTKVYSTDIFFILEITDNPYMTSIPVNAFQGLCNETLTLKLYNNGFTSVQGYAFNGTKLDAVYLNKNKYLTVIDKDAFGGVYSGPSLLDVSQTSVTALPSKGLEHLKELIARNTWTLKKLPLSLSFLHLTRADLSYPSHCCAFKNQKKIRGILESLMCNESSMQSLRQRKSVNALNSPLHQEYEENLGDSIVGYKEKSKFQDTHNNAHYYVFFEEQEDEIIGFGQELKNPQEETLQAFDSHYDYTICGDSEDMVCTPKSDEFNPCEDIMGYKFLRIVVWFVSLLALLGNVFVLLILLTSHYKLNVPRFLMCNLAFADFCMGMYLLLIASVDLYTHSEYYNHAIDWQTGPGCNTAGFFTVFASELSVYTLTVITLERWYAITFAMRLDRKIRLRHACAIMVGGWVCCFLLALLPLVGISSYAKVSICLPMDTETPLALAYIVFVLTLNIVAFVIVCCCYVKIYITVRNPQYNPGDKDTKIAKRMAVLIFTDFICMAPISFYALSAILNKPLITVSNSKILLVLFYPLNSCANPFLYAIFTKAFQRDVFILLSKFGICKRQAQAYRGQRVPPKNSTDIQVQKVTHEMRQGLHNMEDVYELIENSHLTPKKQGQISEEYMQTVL
Procedure, shortened: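 Steps: seed 800 TSHR-HEK293 cells per well; add test compound and hold 30 min at ambient temperature; dispense cAMP-d2 then anti-cAMP cryptate; incubate 1 h at ambient; measure fluorescence intensity.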

[4] = qHTS assay to identify small molecule agonists of the hypoxia (HIF-1) signaling pathway - cell viability counter screen (AID 1224844; calls by dose curve; note: nearly all actives have a fitted effect of over 50% in size)
Procedure, shortened: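 Cells (HRE-bla ME-180, 2,000 per well) sat 5 hrs at 37C, got compound for 17 hrs, were read for CCF4-AM FRET, and were finally lysed with CellTiter-Glo for a 30 min room-temperature luminescence read.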

[5] = qHTS assay to identify small molecule agonists of H2AX (AID 1224845; active = well fitted activation curve with a large enough effect in the signal ratio in the repeat runs, not every such curve was filed as active; the % refers to the signal ratio)
Procedure, shortened: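 Wild-type CHO-K1 cells, plated overnight, exposed 3hr at 37C to 15 concentrations (0.76% DMSO final). Lysed, then HTRF anti-pH2AX (S139) cryptate and anti-H2AX-d2 antibodies, 24 hr room temperature; 665/620 nm emission read.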

[6] = qHTS assay to identify small molecule agonists of the hypoxia (HIF-1) signaling pathway (AID 1224846; active = well fitted activation curve with a large enough effect in the signal ratio in the repeat runs, not every such curve was filed as active; the % refers to the signal ratio)
Procedure, shortened: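 A low-serum medium (0.5% dialyzed FBS) holding 2,000 HRE-bla ME-180 cells per well is preincubated for 5 hrs, dosed with compounds by pintool, and kept a further 17 hrs at 37C, 5% CO2 before CCF4-AM FRET detection of beta-lactamase.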

[7] = qHTS assay to identify small molecule agonists of H2AX - cell viability counter screen (AID 1224847; calls by dose curve; note: top concentration of the series differs between compounds; nearly all actives have a fitted effect of over 30% in size)
Procedure, shortened: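 Read-out: CellTiter-Glo luminescence, 30 min RT. Cells: wild-type CHO-K1, 1000/well, 10% FBS, plated overnight at 37C. Treatment: 15 concentrations, 3 hr, 37C, 0.76% DMSO.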

[8] = qHTS RealTime-Glo MT Cell Viability Assay in HepG2 cells - 24 hour (AID 1224867); note: nearly all actives have a fitted effect of over 50% in size
Procedure, shortened: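 qHTS, HepG2, 600 cells/well, RealTime-Glo (NanoLuc + prosubstrate) added with cells; 5 h preincubation; DMSO compound addition; 37 C; luminescence at 0/8/16/24/32/40 h.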

[9] = qHTS RealTime-Glo MT Cell Viability Assay in HEK293 cells - 32 hour (AID 1224868); note: top concentration of the series differs between compounds; nearly all actives have a fitted effect of over 50% in size
Procedure, shortened: (§1)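 Assay medium contained NanoLuc luciferase plus cell-permeant prosubstrate, added with HEK293 cells at 600 cells/well. After 5 h at 37 C/5% CO2 compounds were added; plates stayed at 37 C for 40 h with serial luminescence reads.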

[10] = A CellTox Green Cytotoxicity Assay to monitor cytotoxicity in HEK293 cells - 0 hour (AID 1224869); note: nearly all actives have a fitted effect of over 50% in size
Procedure, shortened: (§2)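 Fluorescence intensity, read at 0, 8, 16, 24, 32 and 40 h of compound treatment, reflected dye binding to DNA of dead HEK293 cells; compounds (23 nL, DMSO) were added 5 h after plating cells with reagent.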

[11] = qHTS RealTime-Glo MT Cell Viability Assay in HepG2 cells - 40 hour (AID 1224870); note: nearly all actives have a fitted effect of over 50% in size
Procedure, shortened: (§3)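 HepG2 cells (600/well) mixed with RealTime-Glo MT reagent, settled 5 h at 37 C/5% CO2 before compound addition. Nonlytic NanoLuc luminescence from viable-cell prosubstrate reduction read repeatedly during 40 h treatment at 37 C.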

[12] = A CellTox Green Cytotoxicity Assay to monitor cytotoxicity in HEK293 cells - 40 hour (AID 1224871); note: nearly all actives have a fitted effect of over 45% in size
Procedure, shortened: as §2

[13] = qHTS RealTime-Glo MT Cell Viability Assay in HEK293 cells - 40 hour (AID 1224874); conditions: RealTime-Glo luminescence; max response: active compounds read low; note: nearly all actives have a fitted effect of over 50% in size
Procedure, shortened: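 Viable HEK293 cells reduce a cell-permeant prosubstrate; the product diffuses out and is consumed by NanoLuc in the medium to give light. Compounds went in after a 5 h incubation and plates were read over the treatment course.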

[14] = A CellTox Green Cytotoxicity Assay to monitor cytotoxicity in HEK293 cells - 24 hour (AID 1224875); note: series mostly up to about 77 µM; nearly all actives have a fitted effect of over 45% in size
Procedure, shortened: as §2

[15] = qHTS RealTime-Glo MT Cell Viability Assay in HEK293 cells - 16 hour (AID 1224872)
Procedure, shortened: as §1

[16] = qHTS RealTime-Glo MT Cell Viability Assay in HepG2 cells - 8 hour (AID 1224873); note: nearly all actives have a fitted effect of over 55% in size
Procedure, shortened: as §3
% is set by controls: 0 for no effect and ±100 for the full control effect.

O=C(CCCl)NCCc1ccccc1
inactive: Potency [1] | outcome [2] | outcome [3] | outcome [4] | outcome [5] | outcome [6] | outcome [7] | outcome [8] | Potency [9] | Potency [10] | outcome [11] | Potency [12] | max response [13] 5.46% | Potency [14]

O=C(O)[C@H](O)c1ccccc1
inactive: Potency [1] | outcome [2] | outcome [3] | outcome [4] | outcome [5] | outcome [6] | outcome [7] | outcome [8] | Potency [9] | Potency [10] | Potency [12] | Potency [15] | outcome [16] | max response [13] 0.819% | Potency [14]

CC(CO)(CO)CO
inactive: Potency [1] | outcome [2] | outcome [3] | outcome [4] | outcome [5] | outcome [6] | outcome [7] | outcome [8] | Potency [10] | outcome [11] | Potency [12] | Potency [15] | max response [13] 2.55% | Potency [14]

C[C@]12CCC(=O)C=C1CC[C@H]1[C@@H]3CC[C@](O)(C(=O)CO)[C@@]3(C)C[C@H](O)[C@@]12F
inactive: Potency [1] | outcome [2] | outcome [3] | outcome [4] | outcome [5] | outcome [6] | outcome [7] | outcome [8] | Potency [10] | outcome [11] | Potency [12] | Potency [15] | outcome [16] | max response [13] -26.1%

CSc1cnccn1
inactive: Potency [1] | outcome [2] | outcome [3] | outcome [4] | outcome [5] | outcome [6] | outcome [7] | outcome [8] | Potency [10] | outcome [11] | Potency [12] | Potency [15] | outcome [16]

Cc1c(N)cccc1Cl
inactive: Potency [1] | outcome [2] | outcome [3] | outcome [4] | outcome [5] | outcome [6] | outcome [7] | outcome [8] | Potency [9] | Potency [10] | Potency [12] | Potency [15] | max response [13] 5.05% | Potency [14]

COC(=O)/C=C\C(=O)O
inactive: Potency [1] | outcome [2] | outcome [3] | outcome [4] | outcome [5] | outcome [6] | outcome [7] | outcome [8] | Potency [10] | outcome [11] | Potency [12] | outcome [16] | max response [13] 0.0191% | Potency [14]

Cc1cc(C)c(C(=O)O)c(C)c1
inactive: Potency [1] | outcome [2] | outcome [3] | outcome [4] | outcome [5] | outcome [6] | outcome [7] | outcome [8] | Potency [9] | Potency [10] | Potency [12] | Potency [15] | outcome [16] | max response [13] 1.4% | Potency [14]

CC(=O)CC(=O)Nc1ccc(C)cc1C
inactive: Potency [1] | outcome [2] | outcome [3] | outcome [4] | outcome [5] | outcome [6] | outcome [7] | outcome [8] | Potency [10] | outcome [11] | Potency [12] | Potency [15] | max response [13] -1.23% | Potency [14]

CC(C)CO
inactive: Potency [1] | outcome [2] | outcome [3] | outcome [4] | outcome [5] | outcome [6] | outcome [7] | outcome [8] | Potency [9] | Potency [10] | outcome [11] | Potency [15] | max response [13] -4.29%

CCC(C)C(=O)OCCc1ccccc1 (configuration not stated)
inactive: Potency [1] | outcome [2] | outcome [3] | outcome [4] | outcome [5] | outcome [6] | outcome [7] | outcome [8] | Potency [9] | Potency [10] | outcome [16] | max response [13] -0.807% | Potency [14]

O=[N+]([O-])c1c(Cl)cc(Cl)cc1Cl
inactive: Potency [1] | outcome [2] | outcome [3] | outcome [4] | outcome [5] | outcome [6] | outcome [7] | outcome [8] | Potency [9] | Potency [10] | outcome [16] | max response [13] -1.77%

OC1(c2ccc(Cl)cc2)CCNCC1
inactive: Potency [1] | outcome [2] | outcome [3] | outcome [4] | outcome [5] | outcome [6] | outcome [7] | outcome [8] | Potency [9] | Potency [10] | Potency [12] | outcome [16] | max response [13] 3.5%

Cn1c(=O)c2[nH]c(Br)nc2n(C)c1=O
inactive: Potency [1] | outcome [2] | outcome [3] | outcome [4] | outcome [5] | outcome [6] | outcome [7] | outcome [8] | Potency [9] | Potency [10] | Potency [12] | Potency [15] | outcome [16] | max response [13] 4.15%

CC(C)OC(=O)CCC(=O)OC(C)C
inactive: Potency [1] | outcome [2] | outcome [3] | outcome [4] | outcome [5] | outcome [6] | outcome [7] | outcome [8] | Potency [9] | Potency [10] | outcome [11] | Potency [12] | Potency [15] | max response [13] 8.19% | Potency [14]
